Screens: PubChem, several laboratories
CYP2C9 inhib = blocks human cytochrome P450 2C9; 96,000 compounds, 20% hits; CYP2C9 Supersomes, luciferin-H conversion, luminescence; P11712; inhibition, % at 5 µM; AID 777;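 active = blocking of liver enzyme CYP2C9 beyond about 50% at 5 µM, limit read from the data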
CYP2C9 act = CYP2C9 (human) activation; recombinant CYP2C9, luciferin-H conversion, luminescence; active compounds read high; factor 1 = untreated enzyme, 0 = blocked; activation factor at 5 µM; 96,000 compounds, 1.4% hits; AID 1024;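 active = activation factor of 2 or more for CYP2C9 at a 5 µM dose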;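 note: 0 = sulfaphenazole-blocked wells and 1 = vehicle-only wells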
Pyk2 oligo antag = antagonists of human Pyk2 oligomerization | 99,000 compounds, 0.83% hits | z-score (the deposit names both 25 µM and 10 µM) | Q14289 | AID 1347419 | Q293 cells, Pyk2 FERM NanoBiT luminescence; active compounds read low;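 active = Z-score of -3 or lower, scaled per plate to the spread of control and sample wells; inactive = z-score above -3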;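 note: negative z-score means lost luminescence so less FERM oligomerization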
CYP2C19 inhib = human CYP2C19 inhibition. P33261. CYP2C19 Supersomes, luciferin-H EGE luminescence, 30 min. inhibition, % at 5 µM. 96,000 compounds, 21% hits;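 active = CYP2C19 inhibition above a set limit at 5 µM in the primary screen, cut at about 50% in these data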;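 note: plate controls were negative control wells for no effect and 2.5 mM tranylcypromine positive control for full effect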
Target sequence (P33261 whole entry, looked up): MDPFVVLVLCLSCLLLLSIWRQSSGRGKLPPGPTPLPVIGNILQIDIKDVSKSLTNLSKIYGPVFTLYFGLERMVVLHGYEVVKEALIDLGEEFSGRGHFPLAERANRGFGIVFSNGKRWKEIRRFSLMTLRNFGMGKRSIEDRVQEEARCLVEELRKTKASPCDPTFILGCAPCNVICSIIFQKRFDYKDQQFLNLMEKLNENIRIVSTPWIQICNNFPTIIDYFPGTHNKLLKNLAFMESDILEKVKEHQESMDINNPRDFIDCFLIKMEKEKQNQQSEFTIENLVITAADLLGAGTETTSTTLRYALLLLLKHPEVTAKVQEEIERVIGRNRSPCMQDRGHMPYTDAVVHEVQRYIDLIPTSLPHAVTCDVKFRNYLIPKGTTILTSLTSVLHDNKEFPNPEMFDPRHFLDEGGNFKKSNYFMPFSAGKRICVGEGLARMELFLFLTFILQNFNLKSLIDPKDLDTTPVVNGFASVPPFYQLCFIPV
Cav32 inh = human Cav3.2 channel inhibition, primary screen | O95180 | Cav3.2-expressing cells, Fluo-4 calcium fluorescence FDSS; active compounds read low | B-score at 10 µM | 100,000 compounds, 4% hits;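 active = single-dose well whose peak fluorescence ratio is a statistical outlier from its plate by either plate-standardised score or position-corrected B-score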
CYP2C19 activ = increases human CYP2C19 enzyme activity; recombinant CYP2C19, luciferin-H EGE luminescence; active compounds read high; 0 = fully inhibited enzyme, 1 = untreated enzyme; activation factor at 5 µM; 96,000 tested, under 10 active; AID 1025;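 active = activation factor of at least 2 at 5 µM in the primary screen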;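 note: 0 = wells with 2.5 mM tranylcypromine and 1 = vehicle-only wells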
Active calls of the source: *; nt = no result given. Most compounds without a hit are left out; they make up all but 27% or so of the library.

SMILES	CYP2C9 inhib	CYP2C9 act	Pyk2 oligo antag	CYP2C19 inhib	Cav32 inh	CYP2C19 activ
Cc1ccc(N2CC(C(=O)Nc3ccc(S(=O)(=O)N4CCCC4)cc3)CC2=O)cc1 (stereo not drawn)	50	0.5	-1.2	27	-0.77	0.7
COc1ccc(CNc2nc(NCc3ccc(OC)cc3)n(C(=O)c3ccccc3[N+](=O)[O-])n2)cc1	70*	0.3	-1.1	40	-2.2	0.6
Cn1c(C(=O)NCC2CCCO2)cc2c(=O)[nH]c3ccccc3c21 (stereo not drawn)	nt	nt	-1.3	nt	0.62	nt
FC(F)(F)c1cc(-c2ccc(Cl)cc2)nc(NCc2cccnc2)n1	46	0.5	-3*	49	0.71	0.5
COc1ccc(NC(=O)CSc2nc(-c3ccncc3)nn2CC(=O)N2CCCC2)cc1	83*	0.2	0.47	92*	-0.28	0.1
O=C(CCCOc1ccccc1)Nc1ccc(S(=O)(=O)N2CCOCC2)cc1	70*	0.3	1.9	55*	-1.8	0.5
Cc1cc(C)c(S(=O)(=O)N(C)CC(=O)N2CCCCC2)c(C)c1	-185	2.9*	0.28	44	nt	0.6
O=C(COC(=O)c1cccs1)NCc1ccco1	20	0.8	0.04	70*	-0.29	0.3
Cc1ccc(C)c2[nH]c(=O)c(C(c3nnnn3Cc3ccccc3)N3CCc4ccccc4C3)cc12 (stereo not drawn)	73*	0.3	1.3	85*	-0.94	0.1
CCCC(=O)O[C@@H]1C[C@@H](C)N(C(=O)c2ccccc2)c2ccc(C)cc21	24	0.8	-2	33	-4.1*	0.7
O=C(c1ccc2c3c(cccc13)CC2)N1CCN(c2ncccn2)CC1	nt	nt	-0.31	nt	-0.82	nt
O=C1c2ccccc2NC2CCCCC12 (stereo not drawn)	-411	5.1*	0.67	1	0.46	1
Cc1cc(C)n2nc(SCC(=O)c3ccccc3)nc2n1	29	0.7	0.51	59*	0.21	0.4
O=C(c1c(F)cccc1F)N1CCN(c2ncccn2)CC1	65*	0.3	2.4	23	-0.67	0.8
Cc1ccc(-n2nnnc2-c2cnc3ccc(Cl)cc3c2-c2ccccc2)cc1	40	0.6	-0.77	27	-0.67	0.7
Cc1ccc(-c2nn(CC(=O)NCC3CCCO3)c(=O)c3ccccc23)cc1 (stereo not drawn)	16	0.8	-0.39	8	0.99	0.9
CCN1C(=O)/C(=C/c2ccc(C)s2)SC1=Nc1ccc(OC)cc1	47	0.5	0.08	29	-0.65	0.7
Cc1ccc(CN(c2ccc(C(=O)N3CCCC3)cc2)S(C)(=O)=O)cc1	27	0.7	0.39	11	0.61	0.9
O=C(O)c1ccc(-c2noc(-c3ccccc3C(F)(F)F)n2)cc1	nt	nt	nt	nt	0.2	nt
CCOc1ccccc1NC(=O)N1CCC(NC(=O)c2cccc(C)c2)CC1	-164	2.6*	0.11	37	-0.24	0.6
CCCc1cc(=O)[nH]c(SCc2cccc(C)c2)n1	44	0.6	-0.05	21	-0.39	0.8
O=c1cc(-c2ccccc2Cl)oc2c(Br)ccc(O)c12	nt	nt	nt	nt	-0.27	nt
O=Cc1ccc(Sc2nnc(-c3ccccc3)o2)c([N+](=O)[O-])c1	13	0.9	0.57	27	1.2	0.7
COCCCNC(=O)c1oc2ccc(S(=O)(=O)N(C)C3CCCCC3)cc2c1C	76*	0.2	-0.77	24	-1.5	0.8
CCCCCOC(=O)c1ccccc1C(=O)O	20	0.8	0.32	9	-0.031	0.9
O=c1c2c3n(c(=O)nc2[nH]n1-c1ccccc1)CCCCC3	5	0.9	0.14	1	0.91	1
COc1cc(NC(=O)COC(=O)c2nc3nc(C)cc(C)n3n2)cc(OC)c1	10	0.9	0.36	-3	-0.12	1
O=C(N/N=C\c1ccc(CN(Cc2ccc(Cl)cc2)S(=O)(=O)c2ccccc2)o1)C(=O)Nc1ccc(F)cc1	76*	0.2	-0.55	82*	nt	0.2
